Bioassay records (PubChem)
PLC-beta3 inh: human PLC-beta3 inhibitors, primary screen, biochemical, fluorescence. AID 720704, 2013. inhibition, % at 12.2 µM. 1-phosphatidylinositol 4,5-bisphosphate phosphodiesterase beta-3 (Homo sapiens), Q01970. Purified PLC-beta3, fluorogenic substrate. actives 0.18% (n = 370,000); in the data active = inhibition above about 11%;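 note: 0% = median of compound wells on plate and 100% = full blocker control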
Rce1 inhib: yeast Rce1p protease inhibitors, primary screen, biochemical, fluorescence, cell-free homogeneous; actives 0.27% (n = 290,000); CAAX prenyl protease 2 (Saccharomyces cerevisiae (strain ATCC 204508 / S288c)), Q03530; yeast membranes, quenched prenylated peptide cleavage fluorescence; calls only; AID 2563, 2010;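 active = fall in fluorescence gain of 50% or more versus controls, with final raw signal at or below 3038400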;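 note: plate controls were neutral control wells for no effect and wells lacking membranes for full effect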
ADAM10 inh: human ADAM10 inhibitors, primary screen, biochemical, QFRET, HTS | Disintegrin and metalloproteinase domain-containing protein 10 (Homo sapiens), O14672 | recombinant ADAM10, EDANS/DABCYL FRET peptide cleavage, 3 h | inhibition, % at 7 µM | actives 0.62% (n = 370,000) | AID 720582, 2013;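 active = inhibition above a per-campaign cutoff equal to the mean of compounds falling between control-based bounds plus 3 SD, cut at about 20% in these data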;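 note: 0% = DMSO wells while the 100% control is not disclosed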
Target sequence (O14672 214-748 limits assumed): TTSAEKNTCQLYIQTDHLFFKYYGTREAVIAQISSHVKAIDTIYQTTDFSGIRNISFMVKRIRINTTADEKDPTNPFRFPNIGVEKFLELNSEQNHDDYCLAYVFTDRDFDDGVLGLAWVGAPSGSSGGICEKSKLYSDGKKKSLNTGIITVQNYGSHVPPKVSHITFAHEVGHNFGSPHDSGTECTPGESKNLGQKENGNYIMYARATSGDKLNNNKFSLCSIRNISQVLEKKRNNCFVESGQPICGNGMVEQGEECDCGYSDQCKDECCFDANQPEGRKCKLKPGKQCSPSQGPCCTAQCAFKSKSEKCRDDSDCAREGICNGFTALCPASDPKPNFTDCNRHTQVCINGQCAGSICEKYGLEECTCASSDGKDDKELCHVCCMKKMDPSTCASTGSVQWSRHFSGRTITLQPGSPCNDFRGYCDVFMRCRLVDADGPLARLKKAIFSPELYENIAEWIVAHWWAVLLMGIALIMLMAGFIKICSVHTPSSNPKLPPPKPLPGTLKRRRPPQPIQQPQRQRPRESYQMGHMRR
ADAM17 inh: ADAM17 inhibitors, primary screen, biochemical, QFRET; Disintegrin and metalloproteinase domain-containing protein 17 (Homo sapiens), P78536; recombinant ADAM17, EDANS/DABCYL FRET peptide cleavage; inhibition, % at 6.95 µM; actives 0.83% (n = 370,000); AID 720648, 2013;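 active = inhibition above the mean of compounds lying between control limits plus 3 SD, set per campaign, cut at about 8.5% in these data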;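 note: 0% = DMSO-only wells as the low control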
PLC-gamma1 inh: PLC-gamma1 enzyme inhibitors, primary screen, biochemical, fluorescence, purified enzyme; fluorogenic substrate; inhibition, % at 12.2 µM; actives 0.84% (n = 370,000); in the data active = inhibition above about 9.5%
ADAM10 confirm: human ADAM10 inhibitors, confirmation, biochemical, QFRET, triplicate; shares compounds with ADAM10 inh; ADAM10 QFRET peptide cleavage, EDANS fluorescence; inhibition, % at 6.95 µM; actives 1% (n = 2,100); AID 743208, 2013;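 active = inhibition above about 20% chosen separately for each screening run, limit read from the data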;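 note: 0% = DMSO wells and 100% = marimastat wells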
ADAM17 counter: ADAM17 inhibitors, counter-screen for ADAM10 exosite inhibitor project, biochemical, QFRET, high throughput | actives 0.5% (n = 2,100) | shares compounds with ADAM10 inh | inhibition, % at 6.95 µM | ADAM17 QFRET peptide cleavage, EDANS fluorescence;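 active = mean triplicate inhibition above the solvent-only control wells' mean plus 3 SD, cut at about 12% in these data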;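 note: 0% = DMSO wells and 100% = marimastat wells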
ADAM10 counter: ADAM10 inhibitors, counter-screen for ADAM17 exosite inhibitor project, biochemical, FRET, human ADAM10; shares compounds with ADAM17 inh; recombinant ADAM10, EDANS/DABCYL FRET peptide cleavage, 3 h; inhibition, % at 6.95 µM; actives 47% (n = 2,900);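 active = mean inhibition over the triplicate runs exceeds the activity threshold set in the earlier primary screen, cut at about 20% in these data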;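 note: 0% = DMSO wells and 100% = marimastat wells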
ADAM17 confirm: ADAM17 inhibitors, hit retest, confirmation, biochemical, QFRET peptide cleavage. shares compounds with ADAM17 inh. recombinant ADAM17, EDANS/DABCYL QFRET peptide cleavage. inhibition, % at 6.95 µM. actives 65% (n = 2,900);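 active = mean inhibition across replicates above the hit cutoff set in the primary screen, cut at about 8.5% in these data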;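 note: 0% = DMSO wells and 100% = marimastat wells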
Active calls of the source: *; i = inactive; . = no result shown. Hits are enriched below; roughly 2.1% of the tested compounds scored in any of these assays.

SMILES | PLC-beta3 inh | Rce1 inhib | ADAM10 inh | ADAM17 inh | PLC-gamma1 inh | ADAM10 confirm | ADAM17 counter | ADAM10 counter | ADAM17 confirm
Cc1ccc(C(=O)NCCNC(=O)c2ccccn2)cc1 | -4 | i | -5 | -1 | -2 | . | . | . | .
Cc1ccc(-c2onc(C)c2C)cc1S(=O)(=O)N1CCOc2ccccc21 | -7 | i | 21* | 14* | 6 | 6 | 2 | 8 | 6
CC(C)CC1C(=O)N(Cc2cn(CCC3OCCO3)nn2)CCS(=O)(=O)N1Cc1ccc(-c2ccc(F)cc2)cc1 (configuration not stated) | 1 | . | 25* | 11* | 1 | 7 | 3 | 31* | 17*
Cc1nn(C)c(C)c1CN(C(=O)C1CCC(=O)N(C2CCCCCC2)C1)C(C)C (configuration not stated) | -4 | i | -2 | -1 | 0 | . | . | . | .
O=C(CNC(=S)N(Cc1ccccc1)Cc1ccccc1F)NCCc1ccc(Cl)cc1 | -3 | i | 24* | 10* | -1 | 10 | 4 | 21* | 14*
CCC(C)NS(=O)(=O)c1ccc(NC(=O)C(Sc2ccccc2)c2ccccc2)cc1 (configuration not stated) | -1 | i | 41* | 20* | 8 | 8 | 3 | 42* | 22*
COc1ccc(N=Nc2nc(-c3ccccc3)c(-c3ccccc3)[nH]2)cc1 | 3 | i | 24* | 9.2* | 0 | 9 | 3 | 32* | 15*
Cc1cccc(C(O)c2ncc(-c3cccc(C(F)(F)F)c3)[nH]2)c1C (configuration not stated) | 9 | . | 22* | 15* | 8 | 2 | 0 | 5 | 7
NS(=O)(=O)c1ccc(NC(=O)COC(=O)Cn2cnc3ccccc3c2=O)cc1 | 3 | . | -9 | -6 | 0 | . | . | . | .
C(=N\n1cnnc1)/c1ccc(OCc2cccc3ccccc23)cc1 | 3 | i | 23* | 9.7* | 7 | 0 | 0 | 0 | 4
CCOc1ccc(CCNC(=O)C2CCCN(S(=O)(=O)N3CCCCC3)C2)cc1OCC (configuration not stated) | 2 | . | -12 | 1 | 0 | . | . | . | .
Cc1cc(C)cc(NC(=O)C2CCCN2/C=C/C(=O)C(F)(F)F)c1 (configuration not stated) | 3 | i | 8 | 4 | 6 | . | . | . | .
O=C(COC(=O)c1cccs1)Nc1cccc(S(=O)(=O)N2CCOCC2)c1 | 2 | i | -2 | 0 | 0 | . | . | . | .
Oc1ccccc1N=Nc1nc(-c2ccccc2)c(-c2ccccc2)[nH]1 | 2 | i | 26* | 9.9* | 7 | 5 | 2 | 28* | 12*
C=CCC[C@@H](Cc1ccc(F)cc1)C(=O)OC[C@H](Cc1c[nH]c2ccccc12)NC(=O)[C@H](CC=C)CC(=O)N(CCO)Cc1ccccc1 | 1 | . | 21* | 12* | 0 | 11 | 3 | 55* | 27*
Cc1ncc([N+](=O)[O-])n1CCN1C(=O)c2ccccc2C1=O | -1 | i | 4 | 1 | 0 | . | . | . | .
COc1ccc(C2C3=C(N=C4SCC(=O)N42)c2ccccc2CC3)cc1 (configuration not stated) | -10 | i | -25 | -7 | -8 | . | . | . | .
Cc1ccc(-n2nnnc2SCC(=O)c2cc(C)n(-c3cc(C)on3)c2C)c(C)c1 | -7 | i | 24* | 15* | -2 | 3 | 2 | 19 | 11*
O=[N+]([O-])c1cc(Cl)cc(/C=N/NC(=S)Nc2ccc(S(=O)(=O)N3CCOCC3)cc2)c1O | -32 | . | 35* | 17* | -20 | 8 | 1 | 29* | 18*
CSCCC(NS(=O)(=O)c1ccccc1F)C(=O)Nc1ccncc1 (configuration not stated) | -12 | . | -7 | -9 | 2 | . | . | . | .
CCOC(=O)N1CCC(NC(=O)CS(=O)(=O)Cc2nc(-c3cccc(OC)c3)oc2C)CC1 | 3 | i | -1 | 0 | 1 | . | . | . | .
CC(=O)Nc1ccc(-n2nnnc2SCC(=O)Nc2cccc(NC(=O)c3ccco3)c2)cc1 | -6 | i | 2 | -4 | -2 | . | . | . | .
CC(C)C1C(=O)N(Cc2cn(CCC3OCCO3)nn2)CCS(=O)(=O)N1Cc1ccc(-c2ccc(F)cc2Cl)cc1 (configuration not stated) | 2 | . | 24* | 10* | 4 | 6 | 2 | 33* | 17*
O=P(Cc1cccc[n+]1[O-])(c1ccccc1)c1ccccc1 | 3 | i | -10 | -3 | 1 | . | . | . | .
CN1C(=O)C2(OCC(COc3ccc(Cl)cc3)O2)c2ccccc21 (configuration not stated) | -1 | i | 8 | 3 | 0 | . | . | . | .
CN(CC(=O)Nc1cccc(F)c1)CC(=O)Nc1cccc(S(=O)(=O)N2CCCCCC2)c1 | -2 | i | 36* | 16* | 5 | 1 | 0 | 23* | 14*
Cc1ccc(-c2noc(CCC(=O)NC3CCCC3)n2)cc1 | -4 | i | -3 | -1 | 0 | . | . | . | .
COc1ccc(-n2c(=S)[nH]c3cc(C(=O)NCc4ccccc4)ccc3c2=O)c(OC)c1 | 4 | i | 24* | 9.0* | 4 | 1 | 1 | 12 | 10*
